Among the targets are ASCC1 (Homo sapiens, UniProt Q8N9N2); RBMY1C (Homo sapiens, UniProt P0DJD4); THOC4 (Homo sapiens, UniProt Q86V81); RALYL (Homo sapiens, UniProt Q86SE5); KRR1 (Homo sapiens, UniProt Q13601).
Assay in all cases: protein domain microarray probed with biotinylated miRNA; Domain array: 20 mM Tris-HCl pH 7.4, 200 mM KCl, 0.2 mM EDTA, 0.05% NP40, 2 ug/ul heparin, overnight 4 C. ORF array: PBS pH 7.0 with RNase inhibitor, 100 ng RNA; high values mean tight binding
What all share (details): ssRNA

The next test has as its target T1, RBM12(3) (Homo sapiens, UniProt Q9NTZ6).
T1 sequence: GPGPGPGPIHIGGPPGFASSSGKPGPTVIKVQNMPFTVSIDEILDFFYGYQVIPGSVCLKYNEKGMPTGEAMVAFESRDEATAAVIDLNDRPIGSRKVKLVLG

A further test deals with T2, RBM41 (Homo sapiens, UniProt Q96IZ5).
T2 sequence: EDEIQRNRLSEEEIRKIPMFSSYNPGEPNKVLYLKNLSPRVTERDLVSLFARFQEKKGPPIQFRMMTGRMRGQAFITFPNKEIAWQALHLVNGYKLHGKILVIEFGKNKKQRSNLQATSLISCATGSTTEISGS

In the next test the target is T3, RBM15 (Homo sapiens, UniProt Q96T37).
T3 sequence: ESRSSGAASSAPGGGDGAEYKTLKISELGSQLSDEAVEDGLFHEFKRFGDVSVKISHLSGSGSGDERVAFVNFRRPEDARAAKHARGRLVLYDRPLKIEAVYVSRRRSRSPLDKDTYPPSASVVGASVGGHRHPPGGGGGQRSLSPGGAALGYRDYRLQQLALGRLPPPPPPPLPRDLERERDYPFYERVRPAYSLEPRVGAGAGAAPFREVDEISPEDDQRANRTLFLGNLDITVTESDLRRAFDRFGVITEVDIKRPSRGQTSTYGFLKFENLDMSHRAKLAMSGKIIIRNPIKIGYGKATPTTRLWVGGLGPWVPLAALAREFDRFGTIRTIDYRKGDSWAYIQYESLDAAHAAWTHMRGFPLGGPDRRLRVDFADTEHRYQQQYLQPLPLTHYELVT

The next test concerns the target T4, TDRKH(1-2) (Homo sapiens, UniProt Q9Y2W6).
T4 sequence: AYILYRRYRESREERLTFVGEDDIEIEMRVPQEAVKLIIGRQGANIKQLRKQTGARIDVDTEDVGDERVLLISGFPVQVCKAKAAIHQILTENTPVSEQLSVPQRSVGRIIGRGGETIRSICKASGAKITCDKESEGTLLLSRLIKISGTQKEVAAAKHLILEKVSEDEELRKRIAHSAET

In the next test the target is T5, RBMS1 (Homo sapiens, UniProt P29558).
T5 sequence: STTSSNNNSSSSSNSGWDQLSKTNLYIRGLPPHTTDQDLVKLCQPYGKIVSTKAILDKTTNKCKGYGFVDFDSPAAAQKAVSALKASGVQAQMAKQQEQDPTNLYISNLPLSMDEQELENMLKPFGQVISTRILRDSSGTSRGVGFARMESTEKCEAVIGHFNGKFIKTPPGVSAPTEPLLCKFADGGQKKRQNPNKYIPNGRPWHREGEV

The target in another test is T6, RBM15B (Homo sapiens, UniProt Q8NDT2).
T6 sequence: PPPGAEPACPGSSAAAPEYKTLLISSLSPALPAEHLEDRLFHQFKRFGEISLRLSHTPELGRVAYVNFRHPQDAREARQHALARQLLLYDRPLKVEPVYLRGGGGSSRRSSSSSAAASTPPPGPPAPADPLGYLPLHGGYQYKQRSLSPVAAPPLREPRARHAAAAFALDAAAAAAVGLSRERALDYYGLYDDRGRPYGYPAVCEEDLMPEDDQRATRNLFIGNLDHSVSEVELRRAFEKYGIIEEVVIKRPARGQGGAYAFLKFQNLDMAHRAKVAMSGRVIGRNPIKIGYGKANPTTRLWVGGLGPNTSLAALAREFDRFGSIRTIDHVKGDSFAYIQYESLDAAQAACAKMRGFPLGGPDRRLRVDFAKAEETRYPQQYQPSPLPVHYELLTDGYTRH

For the next test, the target named is T7, YTHDF1 (Homo sapiens, UniProt Q9BYJ9).
T7 sequence: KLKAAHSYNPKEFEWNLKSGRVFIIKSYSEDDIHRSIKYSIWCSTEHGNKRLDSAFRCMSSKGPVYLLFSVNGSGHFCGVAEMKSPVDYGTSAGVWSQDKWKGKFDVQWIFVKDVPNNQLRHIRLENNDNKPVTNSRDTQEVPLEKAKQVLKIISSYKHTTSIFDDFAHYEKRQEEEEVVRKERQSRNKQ

The target of another test is T8, RBM27 (Homo sapiens, UniProt Q9P2N5).
T8 sequence: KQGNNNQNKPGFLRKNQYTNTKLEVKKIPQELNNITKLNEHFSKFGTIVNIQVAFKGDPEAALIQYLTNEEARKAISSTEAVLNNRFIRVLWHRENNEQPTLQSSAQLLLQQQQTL

A further test has as its target T9, STAU2(3) (Homo sapiens, UniProt Q9NUL3).
T9 chain: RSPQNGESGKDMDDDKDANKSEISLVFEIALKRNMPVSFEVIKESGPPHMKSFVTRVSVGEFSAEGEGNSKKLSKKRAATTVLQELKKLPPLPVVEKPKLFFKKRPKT

The target of the next test is T10, RKHD3(1-2) (Homo sapiens, UniProt Q6ZN04).
T10 sequence: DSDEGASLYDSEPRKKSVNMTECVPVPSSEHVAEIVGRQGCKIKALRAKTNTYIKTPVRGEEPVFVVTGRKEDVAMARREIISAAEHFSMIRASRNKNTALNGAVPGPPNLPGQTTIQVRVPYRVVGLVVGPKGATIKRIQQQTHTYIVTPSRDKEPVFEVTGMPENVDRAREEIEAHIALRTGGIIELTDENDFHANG

A further test deals with T11, RBM19(2-4) (Homo sapiens, UniProt Q9Y4C8).
T11 sequence: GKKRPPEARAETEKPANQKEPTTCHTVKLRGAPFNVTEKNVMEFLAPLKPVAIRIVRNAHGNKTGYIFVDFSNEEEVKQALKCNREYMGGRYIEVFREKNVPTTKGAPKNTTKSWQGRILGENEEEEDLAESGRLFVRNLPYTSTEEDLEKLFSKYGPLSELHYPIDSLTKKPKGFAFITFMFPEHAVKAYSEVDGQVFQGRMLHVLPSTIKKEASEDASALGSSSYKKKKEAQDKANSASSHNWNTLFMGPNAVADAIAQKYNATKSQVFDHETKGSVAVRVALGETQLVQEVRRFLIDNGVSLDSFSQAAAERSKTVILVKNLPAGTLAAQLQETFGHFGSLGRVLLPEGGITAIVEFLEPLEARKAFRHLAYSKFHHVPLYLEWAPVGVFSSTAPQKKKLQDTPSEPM

The target in another test is T12, RBM26(2) (Homo sapiens, UniProt Q5T8P6).
T12 sequence: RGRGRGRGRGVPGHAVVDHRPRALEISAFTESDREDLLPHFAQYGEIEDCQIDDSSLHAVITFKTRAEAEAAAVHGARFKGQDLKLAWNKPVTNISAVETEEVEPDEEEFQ

A further test deals with T13, RBM14 (Homo sapiens, UniProt Q96PK6).
T13 sequence: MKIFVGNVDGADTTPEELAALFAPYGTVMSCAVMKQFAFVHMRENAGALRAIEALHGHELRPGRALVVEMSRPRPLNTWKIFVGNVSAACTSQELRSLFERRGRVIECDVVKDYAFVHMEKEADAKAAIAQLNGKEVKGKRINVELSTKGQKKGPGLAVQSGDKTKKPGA

For the next test, the target named is T14, PIG38 (Homo sapiens, UniProt Q8TC92).
T14 sequence: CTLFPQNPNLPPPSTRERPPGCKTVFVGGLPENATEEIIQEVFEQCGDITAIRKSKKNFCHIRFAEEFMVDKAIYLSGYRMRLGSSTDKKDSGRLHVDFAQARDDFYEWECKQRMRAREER

For another test, the target named is T15, SF1 (Homo sapiens, UniProt Q15637).
T15 sequence: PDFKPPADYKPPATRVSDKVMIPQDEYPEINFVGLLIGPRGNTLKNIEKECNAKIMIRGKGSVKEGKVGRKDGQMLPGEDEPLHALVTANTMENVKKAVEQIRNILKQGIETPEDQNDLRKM

Binding signal data for 3 sequences are collected here from article PMC11574364.

Chain of RBMY1C (P0DJD4 1-110): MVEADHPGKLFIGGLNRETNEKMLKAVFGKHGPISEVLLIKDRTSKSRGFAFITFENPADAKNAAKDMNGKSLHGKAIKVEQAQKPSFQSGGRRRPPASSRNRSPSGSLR
Chain of KRR1 (Q13601 36-250): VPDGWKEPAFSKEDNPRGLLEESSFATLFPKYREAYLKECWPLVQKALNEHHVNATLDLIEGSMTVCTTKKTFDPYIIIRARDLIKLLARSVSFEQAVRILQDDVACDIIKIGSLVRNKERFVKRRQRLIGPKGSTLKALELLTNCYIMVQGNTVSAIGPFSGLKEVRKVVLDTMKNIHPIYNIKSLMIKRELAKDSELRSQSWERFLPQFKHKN
Chain of RALYL (Q86SE5 1-115): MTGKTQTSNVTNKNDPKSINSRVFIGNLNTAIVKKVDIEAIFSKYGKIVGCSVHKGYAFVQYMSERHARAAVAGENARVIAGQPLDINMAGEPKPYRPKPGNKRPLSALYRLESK
Chain of ASCC1 (Q8N9N2 79-168): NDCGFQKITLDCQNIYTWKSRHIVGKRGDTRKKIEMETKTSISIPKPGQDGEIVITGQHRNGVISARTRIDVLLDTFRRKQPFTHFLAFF

Take AGAGGUAGUAGGUUGCAUAGUU: the binding signal is 26.4 ± 4.72 fluorescence intensity with RBM12(3); 818 ± 64.1 fluorescence intensity with RBM41; 525 ± 1.24 fluorescence intensity with RBM15; 24.9 ± 3.57 fluorescence intensity with ASCC1; 29.6 ± 0.502 fluorescence intensity with TDRKH(1-2); 365.1 ± 1.24 fluorescence intensity in the test with RBMS1. In addition, the binding signal was 242 ± 10.9 fluorescence intensity in the test with RBM15B; 1860 ± 11.9 fluorescence intensity in the test with RBMY1C; 49.2 ± 7.5 fluorescence intensity with THOC4; 52.7 ± 4.33 fluorescence intensity in the test with YTHDF1; 486 ± 29.4 fluorescence intensity in the test with RBM27; 34.1 ± 5.01 fluorescence intensity with STAU2(3). In addition, the binding signal in the test with RKHD3(1-2) was 2320 ± 70.7 fluorescence intensity; in the test with RBM19(2-4) it was 2390 ± 546 fluorescence intensity; in the test with RBM26(2), 168 ± 6.55 fluorescence intensity; in the test with RBM14, 26.3 ± 7.16 fluorescence intensity; in the test with RALYL, 932 ± 89.3 fluorescence intensity; with PIG38, 44.1 ± 0.488 fluorescence intensity. In the test with KRR1, the binding signal amounted to 73.6 ± 7.55 fluorescence intensity.
In the case of UGAGGUAGUAGGUUGUAUGGUU, the binding signal with RBM12(3) was found to be 35.9 ± 0.728 fluorescence intensity; with RBM41, 350 ± 12.9 fluorescence intensity; with RBM15, 537 ± 29.7 fluorescence intensity; with ASCC1, 22.5 ± 1.64 fluorescence intensity; in the test with TDRKH(1-2), 45.7 ± 2.46 fluorescence intensity; in the test with RBMS1, 316 ± 53.1 fluorescence intensity. For the same sequence, the binding signal stood at 309 ± 16.6 fluorescence intensity with RBM15B; 1200 ± 27.5 fluorescence intensity in the test with RBMY1C; 24.7 ± 4.35 fluorescence intensity with SF1; 91.8 ± 21.8 fluorescence intensity in the test with THOC4; 76.9 ± 5.2 fluorescence intensity with YTHDF1; 657 ± 47.5 fluorescence intensity with RBM27. Further, the binding signal with STAU2(3) worked out at 60.2 ± 7.26 fluorescence intensity; with RKHD3(1-2), 1740 ± 134 fluorescence intensity; in the test with RBM19(2-4), 1810 ± 313 fluorescence intensity; with RBM26(2), 298 ± 14 fluorescence intensity; with RBM14 it was 39.7 ± 3.13 fluorescence intensity; in the test with RALYL it was 1090 ± 62.2 fluorescence intensity. Also, the binding signal was found to be 53 ± 2.3 fluorescence intensity in the test with PIG38 and 92.2 ± 12.2 fluorescence intensity with KRR1.
With CAGUGCAAUGAUGAAAGGGCAU, the binding signal with RBM12(3) is 27.1 ± 4.43 fluorescence intensity; in the test with RBM41, 284 ± 7.83 fluorescence intensity; with RBM15, 315.16 ± 0.212 fluorescence intensity; with TDRKH(1-2), 40.4 ± 7.05 fluorescence intensity; with RBMS1 it was 166 ± 3.01 fluorescence intensity; with RBM15B, 128 ± 12.3 fluorescence intensity. Further, the binding signal in the test with RBMY1C is 1150 ± 31.6 fluorescence intensity; with SF1, 107.4 ± 0.728 fluorescence intensity; with THOC4, 40.5 ± 0.424 fluorescence intensity; with YTHDF1 it was 51.305 ± 0.0212 fluorescence intensity; with RBM27, 288 ± 4.19 fluorescence intensity; with STAU2(3) it was 37.5 ± 2.47 fluorescence intensity. Moreover, the binding signal came out at 1440 ± 55 fluorescence intensity in the test with RKHD3(1-2); 2090 ± 439 fluorescence intensity with RBM19(2-4); 25.8 ± 3.42 fluorescence intensity in the test with RBM26(2); 23.1 ± 3.36 fluorescence intensity in the test with RBM14; 381 ± 18.7 fluorescence intensity in the test with RALYL; 31.7 ± 0.785 fluorescence intensity with PIG38. For the same sequence, the binding signal with KRR1 worked out at 74.2 ± 2.13 fluorescence intensity.
